The nature of experiment [1]: resazurin metabolic signal in HepG2 cells – cell-based, resazurin fluorescence, 24 h, PK04 Diversity Set, profiling panel (AID 1172). As to conditions: HepG2 viability, higher = more signal.
Experiment [2] in a line: budding yeast growth changes without added modifier – OD600, strain BY4716, 24 h, basal condition, primary screen (AID 1173). As to conditions: S. cerevisiae BY4716 growth, OD600, 24 h; higher = more signal, called active from +8 up or from −8 down.
Experiment [3] is described as follows: viability profiling in MM1S myeloma cells – cell-based, resazurin fluorescence, basal, 24 h, PK04 Diversity Set, profiling panel (AID 1174).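 Further: MM1S multiple myeloma cell line.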 Particulars: higher = more signal, called active from +8 up or from −8 down. (Alamar Blue is a resazurin reagent that responds to reducing activity.)
Experiment [4] has as its target Dihydroorotate dehydrogenase (quinone), mitochondrial (Plasmodium falciparum (isolate 3D7)) (UniProt Q08210). The experiment can be described thus: inhibition of P. falciparum DHODH – biochemical, C-terminal His tag, absorbance 600 nm, primary screen (AID 1175).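 Further: recombinant parasite enzyme with a five histidine tag at its C terminus.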 Particulars: PfDHODH enzyme, DCIP absorbance 600 nm; higher = more signal, called active from +8 up or from −8 down.

The nature of experiment [5]: inhibition of PAO1 biofilm formation – strain PAO1, LB-PBS medium, absorbance 600 nm, primary screen (AID 1176). Particulars: P. aeruginosa PAO1 growth/biofilm, A600, 12 h; higher = more signal.
Experiment [6] in a line: growth modulation of vineyard yeast isolate – strain RM11-1a, OD600, basal, 24 h, primary screen (AID 1177).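 Further: cultures grown under basal conditions with no added stressor.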 As to conditions: S. cerevisiae RM11-1a growth, OD600, 24 h; higher = more signal, called active from +8 up or from −8 down.
Experiment [7] is described as follows: growth of efflux-deficient E. coli DRC39 – strain DRC39, OD650, 24 h, E. coli filamentation inducers, primary screen (AID 1178).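 Further: growth measured as culture turbidity by optical density at 650 nm.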 Particulars: E. coli DRC39 acrAB, higher = more signal, called active from +8 up or from −8 down.
A short description of experiment [8]: growth of efflux-deficient E. coli DRC39 – strain DRC39, OD650, 48 h, E. coli filamentation inducers, primary screen (AID 1179).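 Further: screen aims at cell division blockers that make cells filament.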 As to conditions: E. coli DRC39 delta-acrAB growth, higher = more signal, called active from +8 up or from −8 down.
A short description of experiment [9]: viability profiling in RPMI8226 myeloma cells – cell-based, resazurin fluorescence, basal, 24 h, PK04 Diversity Set, profiling panel (AID 1180).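 Further: RPMI8826 multiple myeloma cell line at 5000 cells per well.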 Particulars: higher = more signal.
Experiment [10] addresses E3 ubiquitin-protein ligase XIAP (Homo sapiens) (UniProt P98170). As to the kind of experiment: small molecules binding XIAP protein – biophysical, small-molecule microarray, fluorescence 635 nm, primary screen (AID 1181).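 Further: score merges 667 nm emission and signal to noise over triplicate slides.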 As to conditions: higher = more signal.
Experiment [11] relates to XIP peptide (Xip251-270) binding. The experiment can be described thus: XIP fragment 251-270 binding compounds – biochemical, small-molecule microarray, fluorescence 635/667 nm, 0.1 µg/mL protein, primary screen (AID 1182). Particulars: fluorescent protein binding, 635 nm, higher = more signal, called active from +8 up or from −8 down.
A further experiment concerns XIP peptide (Xip251-270). The experiment can be described thus: compounds binding XIP fragment 251-270 – biochemical, small-molecule microarray, fluorescence 635/667 nm, 0.5 µg/mL protein, primary screen (AID 1183). As to conditions: fluorescence 635 nm, higher = more signal.
Experiment [12] is described as follows: blood-stage malaria parasite viability loss – strain 3D7, DAPI fluorescence, 100 nL, primary screen (AID 1184).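 Further: parasites grown inside human red blood cells in medium with human serum.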 As to conditions: P. falciparum 3D7 growth, 3 d, higher = more signal.
Experiment [13] has as its target Homeobox protein Hox-A13 (Mus musculus) (UniProt Q62424). As to the kind of experiment: disruptors of Hoxa13 oligonucleotide interaction – biochemical, fluorescence polarization, labeled oligonucleotide, primary screen (AID 1185). Particulars: Hoxa13:DNA binding, 15 min, higher = more signal, called active from +8 up or from −8 down.
Experiment [14] can be described thus: blockers of DNA damage checkpoint Chk1 activation – imaging, HeLa, hydroxyurea, phospho-Chk1 antibody, percent positive cells, primary screen (AID 1186). As to conditions: hydroxyurea-induced phospho-Chk1 immunofluorescence imaging, higher = more signal.
The nature of experiment [15]: blockers of DNA damage checkpoint Chk1 activation – imaging, HeLa, hydroxyurea, phospho-Chk1 nuclear intensity, primary screen (AID 1187). As to conditions: hydroxyurea-induced phospho-Chk1 immunofluorescence imaging, higher = more signal.

Where “and” joins values, the source holds several entries; their conditions need not be identical. Identical values can stand only once. Calls of active or inactive are those of the source. Unless noted, how the calls were made is not given here.

Sequence of Dihydroorotate dehydrogenase (quinone), mitochondrial (Plasmodium falciparum (isolate 3D7)) (Q08210 whole entry, looked up): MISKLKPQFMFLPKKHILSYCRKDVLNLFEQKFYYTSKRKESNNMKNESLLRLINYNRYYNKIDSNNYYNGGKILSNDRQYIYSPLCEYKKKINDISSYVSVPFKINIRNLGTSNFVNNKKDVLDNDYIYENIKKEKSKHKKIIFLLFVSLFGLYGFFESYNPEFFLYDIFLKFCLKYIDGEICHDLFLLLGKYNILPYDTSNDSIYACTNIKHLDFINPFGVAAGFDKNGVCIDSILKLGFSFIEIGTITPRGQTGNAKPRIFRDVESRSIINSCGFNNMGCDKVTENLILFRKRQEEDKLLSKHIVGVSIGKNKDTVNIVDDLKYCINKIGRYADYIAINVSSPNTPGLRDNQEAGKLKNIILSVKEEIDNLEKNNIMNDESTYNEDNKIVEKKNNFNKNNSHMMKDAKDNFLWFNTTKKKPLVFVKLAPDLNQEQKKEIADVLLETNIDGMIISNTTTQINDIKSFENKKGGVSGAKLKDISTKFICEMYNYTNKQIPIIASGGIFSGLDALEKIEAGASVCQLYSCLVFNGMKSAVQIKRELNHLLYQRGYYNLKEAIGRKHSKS
Sequence of Homeobox protein Hox-A13 (Mus musculus) (Q62424 whole entry, looked up): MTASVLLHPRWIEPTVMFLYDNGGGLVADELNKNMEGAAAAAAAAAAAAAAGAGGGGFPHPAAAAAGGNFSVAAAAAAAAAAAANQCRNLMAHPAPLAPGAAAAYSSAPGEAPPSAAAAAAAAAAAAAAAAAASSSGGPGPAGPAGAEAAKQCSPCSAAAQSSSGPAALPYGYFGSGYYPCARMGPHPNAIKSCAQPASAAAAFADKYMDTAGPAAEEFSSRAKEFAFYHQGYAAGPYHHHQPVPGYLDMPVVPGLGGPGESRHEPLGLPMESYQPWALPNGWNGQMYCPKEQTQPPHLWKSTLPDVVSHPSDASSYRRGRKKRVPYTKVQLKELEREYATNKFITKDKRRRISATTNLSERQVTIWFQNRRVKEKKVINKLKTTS
Sequence of E3 ubiquitin-protein ligase XIAP (Homo sapiens) (P98170 whole entry, looked up, the tested form may be a part): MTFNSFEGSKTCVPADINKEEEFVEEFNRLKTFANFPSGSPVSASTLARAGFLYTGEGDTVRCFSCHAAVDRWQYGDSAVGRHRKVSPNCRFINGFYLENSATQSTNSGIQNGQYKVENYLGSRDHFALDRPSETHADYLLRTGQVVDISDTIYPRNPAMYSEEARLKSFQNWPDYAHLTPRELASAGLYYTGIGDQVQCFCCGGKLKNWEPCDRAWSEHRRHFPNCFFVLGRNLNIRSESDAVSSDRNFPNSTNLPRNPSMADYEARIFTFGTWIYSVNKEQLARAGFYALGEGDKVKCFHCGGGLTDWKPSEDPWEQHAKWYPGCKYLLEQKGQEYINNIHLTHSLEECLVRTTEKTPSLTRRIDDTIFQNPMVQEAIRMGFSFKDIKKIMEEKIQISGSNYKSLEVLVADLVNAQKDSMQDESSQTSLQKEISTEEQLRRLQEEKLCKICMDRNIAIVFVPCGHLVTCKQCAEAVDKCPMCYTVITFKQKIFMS

As to `C=CCN(Cc1ccccc1)C(=O)C1N(c2ccc(CCO)cc2)C(=O)C2C(C(=O)O)C3C=CC21O3` (stereo not given), the z-score in [1] is -1.09 and -0.194; in experiment [2], -0.627 (inactive) and -0.3 (inactive); in [3], -0.724 (inactive) and -1.11 (inactive); in experiment [5] it was 0.0279 (inactive) and 0.345 (inactive); in experiment [6] it was 0.345 (inactive) and -0.744 (inactive); in experiment [7] it was 0.522 (inactive) and 0.134 (inactive). The z-score in [8] was 0.0943 (inactive) and -0.178 (inactive); in experiment [9], -0.821 and -0.623; in experiment [12], -1.34 and -0.544; in experiment [13] it was -0.61 (inactive) and -2.5 (inactive); in experiment [14] it was 0.127 (inactive) and -0.193 (inactive); in experiment [15] it was -0.0077 (inactive) and -0.58 (inactive). For the same molecule, the composite z-score in experiment [4] was 0.79 (inactive) and 0.0901 (inactive); in experiment [10], -0.0629 and -0.365; in experiment [11], 0.224 (inactive) and -0.96 (inactive); in the experiment with XIP peptide (Xip251-270) it was -0.726 and 0.918.

As to `COC(=O)c1c2oc(c1C(=O)OC)C(=O)N[C@@H](Cc1ccccc1)Cn1cc(nn1)C1(CCCCC1)NC(=O)N[C@H](CO)CC2`, the z-score in experiment [1] is 1.61 and 1.46; in experiment [2], -4.6 (inactive) and 0.628 (inactive); in experiment [3], 0.74 (inactive) and 2.29 (inactive); in [5], 1.33 (inactive) and 0.997 (inactive); in experiment [6] it was -0.0882 (inactive) and -0.376 (inactive); in experiment [7], 1.89 (inactive) and 0.153 (inactive). Moreover, the z-score in [8] is 1.56 (inactive) and 0.279 (inactive); in experiment [9], 0.688 and 2.64; in experiment [12], 0.53 and 1.25; in experiment [13] it was -4.76 (inactive) and -2.08 (inactive); in [14] it was -0.496 (inactive) and 0.267 (inactive); in experiment [15], 0.184 (inactive) and 0.279 (inactive). Besides, the composite z-score is 0.338 (inactive) and 0.282 (inactive) in experiment [4]; 0.065 and -0.0187 in [10]; 0.398 (inactive) and -0.338 (inactive) in [11]; 0.762 and 0.215 in the experiment on XIP peptide (Xip251-270).

Consider `C=CCN(CCCCC)C(=O)C1N(c2ccc(CCO)cc2)C(=O)C2C(C(=O)O)C3C=CC21O3` (stereo not given), for which the z-score in [1] is -0.572 and -0.506; in experiment [2], -0.058 (inactive) and 0.644 (inactive); in experiment [3], -0.933 (inactive) and -1.12 (inactive); in [5], 0.317 (inactive) and 0.606 (inactive); in [6], -0.611 (inactive) and -0.297 (inactive); in experiment [7], -0.623 (inactive) and -0.0654 (inactive). Also, the z-score in experiment [8] was -0.689 (inactive) and -0.552 (inactive); in [9], -0.871 and -1.15; in experiment [12], 0.062 and -0.336; in experiment [13] it was -2.29 (inactive) and -2.06 (inactive); in [14], -0.0956 (inactive) and 0.477 (inactive); in [15], 0.0364 (inactive) and 0.181 (inactive). Also, the composite z-score is -0.0016 (inactive) and 0.598 (inactive) in experiment [4]; -0.193 and -0.0559 in experiment [10]; -0.53 (inactive) and -0.482 (inactive) in experiment [11]; 0.668 and 0.706 with XIP peptide (Xip251-270).

For `C=CCN(C(=O)C1N(CCCCCCO)C(=O)C2C(C(=O)O)C3C=CC21O3)C(C)(C)C` (stereo not given), the z-score in experiment [1] was -1.01 and -0.273; in experiment [2], 0.158 (inactive) and 0.0807 (inactive); in experiment [3] it was -0.184 (inactive) and -0.49 (inactive); in [5], -0.401 (inactive) and -0.484 (inactive); in [6], -0.37 (inactive) and -1.03 (inactive); in experiment [7] it was -0.739 (inactive) and -0.371 (inactive). Also, the z-score is -0.467 (inactive) and -0.281 (inactive) in [8]; -0.106 and -0.445 in experiment [9]; -0.0557 and 0.444 in experiment [12]; -0.569 (inactive) and -2.68 (inactive) in experiment [13]; -0.178 (inactive) and -0.102 (inactive) in experiment [14]; -0.0517 (inactive) and 0.113 (inactive) in experiment [15]. Further, the composite z-score in experiment [4] is -0.708 (inactive) and -0.59 (inactive); in experiment [10], -0.227 and -0.231; in experiment [11] it was -0.501 (inactive) and -0.559 (inactive); in the experiment on XIP peptide (Xip251-270) it was 0.429 and -1.

For the molecule `CCC[C@@H]1C[C@@]1(CCC)[C@@H](NC(=O)c1ccc(-c2ccccc2)cc1)c1cccc(Cl)c1`, the z-score in experiment [1] is 0.791 and 0.395; in [2], 0.0143 (inactive) and 1.49 (inactive); in experiment [3], -0.0393 (inactive) and -0.312 (inactive); in experiment [5], 1 (inactive) and 0.343 (inactive); in [6], 0.38 (inactive) and 1.47 (inactive); in experiment [7], -0.505 (inactive) and -0.336 (inactive). Moreover, the z-score in [8] was -0.61 (inactive) and -0.0929 (inactive); in experiment [9], 0.889 and -0.275; in [12], -0.687 and -1.16; in experiment [13] it was -3.47 (inactive) and -5.25 (inactive); in [14], 0.722 (inactive) and 0.514 (inactive); in [15] it was -0.198 (inactive) and 0.301 (inactive). Moreover, the composite z-score in experiment [4] is -0.824 (inactive) and 0.499 (inactive); in experiment [10] it was -0.0305 and 0.0623; in [11], 0.176 (inactive) and 0.184 (inactive); with XIP peptide (Xip251-270), -0.659 and 0.146.

The values are drawn from PubChem BioAssay.
